Measurements published in PubChem BioAssay (Tox21).
Activity calls are given as the source filed them. The call rests on the fitted dose curve; in most records, active means well fitted curve in the direction sought with a large enough effect in the repeat runs; inconclusive means weak or mixed curves; inactive means flat fitted curve, though single readings scatter.

Experiment: qHTS assay to test for compound auto fluorescence at 535 nm (green) in HEK293 cell free culture (AID 720682)
Conditions: cell-free medium, green autofluorescence 485/535 nm; series mostly up to 91.3 µM
From the text: U.S. Tox21 Program National Center for Advancing Translational Sciences [NCATS] NIH Chemical Genomics Center [NCGC] U.S. Environmental Protection Agency [EPA] National Institutes of Environmental Health Sciences [NIEHS] National Toxicology Program [NTP] U.S. Food and Drug Administration [FDA] Tox21 Assay Overview: Compound auto fluorescence often interferes with screening of the compound library against various biological targets and signaling pathways. Some of these compounds may have fluorophoric properties. Such properties may interfere with the assay outputs resulting in false positives and/or negatives. To decrease such complications and ensure the compound activities are relevant in terms of biological response, the Tox21 10K compound library was screened for auto fluorescence. From the fluorophores used as reporter signals in our screening assays, the auto fluorescence equivalencies of compounds against three fluorophores have been evaluated: Triamterene, Fluorescein and Rose Bengal sodium for blue, green and red fluorescence, respectively. The fluorescence intensities were measured using Excitation/Emission wavelengths at 405/460nm, 485/535nm and 540/590nm for blue, green and red labels, respectively. This assay includes the green fluorescence data.
Tox21 Assay Protocol Summary: 5 uL of culture medium (DMEM containing 10% FBS) per well was dispensed into black wall/clear bottom 1536-well plates using a Multidrop Combi Dispenser (ThermoFisher Scientific, Waltham, MA). After 23 nL compound or DMSO vehicle was transferred into assay plate by a pintool work station (Kalypsys, San Diego, CA), fluorescence intensities in the assay plates were measured by an Envision (PerkinElmer, Shelton, CT) plate reader using three labels for measuring blue, green and red fluorescence at […] 460, 535 and 590nm respectively.

Row | Compound | outcome
1 | NC(=S)Nc1ccccc1 | inactive
2 | O=[N+]([O-])c1cccc2ccccc12 | inactive
3 | C=C(C)[C@H]1Cc2c(ccc3c2O[C@@H]2COc4cc(OC)c(OC)cc4[C@@H]2C3=O)O1 | inactive
4 | Nc1cccnc1 | inactive
5 | CCOc1cc(Oc2ccc(C(F)(F)F)cc2Cl)ccc1[N+](=O)[O-] | inactive
6 | COP(=S)(OC)Oc1ccc([N+](=O)[O-])cc1 | inactive
7 | CCOCN(C(=O)CCl)c1c(C)cccc1CC | inactive
8 | CCCCN(CC)c1c([N+](=O)[O-])cc(C(F)(F)F)cc1[N+](=O)[O-] | inactive
9 | NNC(N)=S | inactive
10 | Nc1ccc(-c2ccc(N)c(N)c2)cc1N | inactive
11 | CCC(C)(C)c1ccc(O)cc1 | inactive
12 | CCCCCc1cc(O)cc(O)c1 | inactive
13 | S=C1NCCN1 | inactive
14 | C#CCOS(=O)OC1CCCCC1Oc1ccc(C(C)(C)C)cc1 (stereo not given) | inactive
15 | C[C@]12CCC(=O)C(O)=C1CC[C@@H]1[C@@H]2CC[C@]2(C)C(=O)CC[C@@H]12 | inactive
16 | CCN(N=O)C(N)=O | inactive
17 | Cc1c(COC(=O)[C@@H]2[C@H](/C=C(\Cl)C(F)(F)F)C2(C)C)cccc1-c1ccccc1 | inactive
18 | O=C1C=CC(=O)C=C1 | inactive
19 | CCC(C)c1ccc(O)cc1 (stereo not given) | inactive
20 | O=C(O)CC[N+](=O)[O-] | inactive

Row | Compound | outcome
21 | O=P(O)(O)CCCl | inactive
22 | NCc1cccnc1 | inactive
23 | ClC1C(Cl)C(Cl)C(Cl)C(Cl)C1Cl (stereo not given) | inactive
24 | CNC(=O)N(C)c1nnc(C(C)(C)C)s1 | inactive
25 | CC(C)c1ccc(CO)cc1 | inactive
26 | CC(C)C(=O)OCC(C)(C)C(OC(=O)C(C)C)C(C)C (stereo not given) | inactive
27 | Oc1c(Cl)c(Cl)c(Cl)c(Cl)c1Cl | inactive
28 | N#Cc1cc(Br)c(O)c(Br)c1 | inactive
29 | C=C(C)C(=O)OCC1CO1 (stereo not given) | inactive
30 | CCOC(=O)C(C)OC(=O)c1cc(Oc2ccc(C(F)(F)F)cc2Cl)ccc1[N+](=O)[O-] (stereo not given) | inactive
31 | O=P(Oc1ccccc1)(Oc1ccccc1)Oc1ccccc1 | inactive
32 | CCC(=O)O[C@H]1CC[C@H]2[C@@H]3CCC4=CC(=O)CC[C@]4(C)[C@H]3CC[C@]12C | inactive
33 | CCOC(=S)S | inactive
34 | O=C(NC(=O)c1c(F)cccc1F)Nc1ccc(Cl)cc1 | inactive
35 | Cc1ccccc1[N+](=O)[O-] | inactive
36 | C#C[C@]1(O)CC[C@H]2[C@@H]3CCC4=CC(=O)CC[C@]4(C)[C@H]3CC[C@@]21C | inactive
37 | CC(C)Oc1cc(-n2nc(C(C)(C)C)oc2=O)c(Cl)cc1Cl | inactive
38 | c1ccc(N=Nc2ccccc2)cc1 | inactive
39 | N#CCCCl | inactive
40 | CC(C)N(C(=O)SCC(Cl)=C(Cl)Cl)C(C)C | inactive
